# According to publication PMC7862700, “An all-to-all approach to the identification of sequence-specific readers for epigenetic DNA modifications on cytosine”:
# How the values were obtained:
# Test in all cases: DAPPL (digital affinity profiling via proximity ligation, sequencing); 10 mM Tris-HCl pH 7.5, 50 mM NaCl, 1 mM DTT, 4% glycerol, room temperature, 30 min; GST-TFs on glutathione beads, 16-mer random dsDNA library, 0.1% formaldehyde crosslink after washing; high values mean tight binding
# FEV = biological target: T1, FEV (Homo sapiens, UniProt Q99581 1-238); settings: protein: recombinant; tags: N-terminal GST; dsDNA, one strand shown
# T1 sequence: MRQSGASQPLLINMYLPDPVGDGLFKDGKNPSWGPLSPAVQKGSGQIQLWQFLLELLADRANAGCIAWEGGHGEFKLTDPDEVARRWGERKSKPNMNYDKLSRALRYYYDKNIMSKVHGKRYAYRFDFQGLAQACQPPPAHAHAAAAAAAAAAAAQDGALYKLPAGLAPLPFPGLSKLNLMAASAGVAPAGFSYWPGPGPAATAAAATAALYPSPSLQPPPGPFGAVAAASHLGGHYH
# Outline: (§1)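 Binding signal is each hexamer's read frequency for a factor divided by its frequency in the tag-only sample. The factors were GST-fused human transcription factors from yeast, captured on glutathione beads, DNA-barcoded and pooled with that sample. Pools were incubated with 200 nmole of a random double-stranded 16-mer DNA library in Tris/NaCl/DTT/glycerol buffer at room temperature for 30 min, then washed, crosslinked with 0.1% formaldehyde, proximity-ligated with BsaI/T4 ligase (1 h, 37 °C), PCR-amplified and sequenced on an Illumina NextSeq500.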
# ETV5 = ETV5 (Homo sapiens, UniProt P41161 1-510); settings: protein: recombinant; tags: N-terminal GST; dsDNA, one strand shown
# ETV5, sequence (P41161 whole entry): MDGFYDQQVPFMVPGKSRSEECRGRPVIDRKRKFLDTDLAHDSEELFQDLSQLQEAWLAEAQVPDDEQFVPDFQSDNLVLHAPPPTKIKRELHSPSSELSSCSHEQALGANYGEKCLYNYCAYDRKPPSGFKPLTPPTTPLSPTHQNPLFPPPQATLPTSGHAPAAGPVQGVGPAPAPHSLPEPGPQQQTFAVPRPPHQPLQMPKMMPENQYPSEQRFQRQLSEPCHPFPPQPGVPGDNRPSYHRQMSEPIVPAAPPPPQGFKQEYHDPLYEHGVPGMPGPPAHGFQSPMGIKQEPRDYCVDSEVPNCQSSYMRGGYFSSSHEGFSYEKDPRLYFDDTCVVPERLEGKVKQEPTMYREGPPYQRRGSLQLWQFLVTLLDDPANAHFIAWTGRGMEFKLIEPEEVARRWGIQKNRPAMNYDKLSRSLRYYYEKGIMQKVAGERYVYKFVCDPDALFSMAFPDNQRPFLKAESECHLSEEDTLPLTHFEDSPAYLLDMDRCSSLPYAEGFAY
# Outline: as §1
# HSF1 = HSF1 (Homo sapiens, UniProt Q00613 1-529); settings: protein: recombinant; tags: N-terminal GST; chain copies: 3; dsDNA, one strand shown
# HSF1, sequence (Q00613 whole entry): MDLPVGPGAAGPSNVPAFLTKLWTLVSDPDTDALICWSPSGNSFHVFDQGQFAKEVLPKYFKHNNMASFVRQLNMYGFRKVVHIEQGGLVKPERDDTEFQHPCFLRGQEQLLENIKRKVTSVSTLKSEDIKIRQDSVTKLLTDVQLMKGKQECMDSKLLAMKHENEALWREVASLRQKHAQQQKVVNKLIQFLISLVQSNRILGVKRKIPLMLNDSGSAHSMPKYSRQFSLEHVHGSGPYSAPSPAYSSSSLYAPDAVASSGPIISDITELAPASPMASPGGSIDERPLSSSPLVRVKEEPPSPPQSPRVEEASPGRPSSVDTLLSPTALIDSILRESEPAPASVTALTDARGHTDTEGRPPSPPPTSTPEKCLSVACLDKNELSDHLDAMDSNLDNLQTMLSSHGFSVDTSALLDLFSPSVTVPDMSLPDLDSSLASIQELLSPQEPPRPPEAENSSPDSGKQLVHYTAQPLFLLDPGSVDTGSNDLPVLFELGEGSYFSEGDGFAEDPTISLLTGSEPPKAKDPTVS
# Outline: as §1
# SPIC = biological target: T2, SPIC (Homo sapiens, UniProt Q8N5J4 1-248); settings: protein: recombinant; tags: N-terminal GST; dsDNA, one strand shown
# T2 sequence: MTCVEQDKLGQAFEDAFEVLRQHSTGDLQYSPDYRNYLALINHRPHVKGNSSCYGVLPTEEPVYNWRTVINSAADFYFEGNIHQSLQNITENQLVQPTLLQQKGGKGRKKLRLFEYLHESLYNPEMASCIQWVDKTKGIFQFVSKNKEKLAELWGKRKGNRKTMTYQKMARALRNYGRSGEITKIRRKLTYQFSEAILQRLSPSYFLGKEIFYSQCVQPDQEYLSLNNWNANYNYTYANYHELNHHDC
# Outline: as §1
# ELF4 = ELF4 (Homo sapiens, UniProt Q99607 1-663); settings: protein: recombinant; tags: N-terminal GST; dsDNA, one strand shown
# ELF4, sequence (Q99607 whole entry): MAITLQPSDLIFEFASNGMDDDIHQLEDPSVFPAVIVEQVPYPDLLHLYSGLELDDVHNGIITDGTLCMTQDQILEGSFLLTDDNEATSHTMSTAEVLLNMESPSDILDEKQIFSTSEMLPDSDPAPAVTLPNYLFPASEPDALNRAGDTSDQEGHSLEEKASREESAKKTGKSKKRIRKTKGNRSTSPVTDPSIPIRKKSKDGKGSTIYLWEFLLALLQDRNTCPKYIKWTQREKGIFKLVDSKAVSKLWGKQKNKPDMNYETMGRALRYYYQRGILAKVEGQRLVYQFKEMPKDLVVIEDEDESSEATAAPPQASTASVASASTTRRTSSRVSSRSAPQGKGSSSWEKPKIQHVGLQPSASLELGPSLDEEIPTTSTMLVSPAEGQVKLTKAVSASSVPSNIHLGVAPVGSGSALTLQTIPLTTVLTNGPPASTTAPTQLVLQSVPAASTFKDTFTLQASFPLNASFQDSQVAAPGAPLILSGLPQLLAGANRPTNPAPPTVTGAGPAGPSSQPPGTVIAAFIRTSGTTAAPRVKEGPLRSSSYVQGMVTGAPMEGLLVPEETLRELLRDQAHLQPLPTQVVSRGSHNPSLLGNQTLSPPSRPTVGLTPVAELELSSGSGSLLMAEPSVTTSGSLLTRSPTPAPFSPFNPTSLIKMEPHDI
# Outline: as §1
# ELK4 = biological target: T3, ELK4 (Homo sapiens, UniProt P28324-2 1-405); settings: protein: recombinant; tags: N-terminal GST; dsDNA, one strand shown
# T3 sequence: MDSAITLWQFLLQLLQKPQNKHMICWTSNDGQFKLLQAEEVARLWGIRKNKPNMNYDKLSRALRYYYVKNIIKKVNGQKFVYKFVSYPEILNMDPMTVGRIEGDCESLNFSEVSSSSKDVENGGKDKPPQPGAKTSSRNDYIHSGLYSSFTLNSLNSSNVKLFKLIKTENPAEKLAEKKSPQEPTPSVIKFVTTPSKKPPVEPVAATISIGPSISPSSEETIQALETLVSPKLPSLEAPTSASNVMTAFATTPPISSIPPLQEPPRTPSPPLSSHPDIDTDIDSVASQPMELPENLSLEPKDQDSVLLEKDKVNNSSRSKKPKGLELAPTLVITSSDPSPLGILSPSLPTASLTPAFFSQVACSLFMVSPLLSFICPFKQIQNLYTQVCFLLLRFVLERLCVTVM
# Outline: as §1
# ETV2 = biological target: T4, ETV2 (Homo sapiens, UniProt O00321 1-342); settings: protein: recombinant; tags: N-terminal GST; dsDNA, one strand shown
# T4 sequence: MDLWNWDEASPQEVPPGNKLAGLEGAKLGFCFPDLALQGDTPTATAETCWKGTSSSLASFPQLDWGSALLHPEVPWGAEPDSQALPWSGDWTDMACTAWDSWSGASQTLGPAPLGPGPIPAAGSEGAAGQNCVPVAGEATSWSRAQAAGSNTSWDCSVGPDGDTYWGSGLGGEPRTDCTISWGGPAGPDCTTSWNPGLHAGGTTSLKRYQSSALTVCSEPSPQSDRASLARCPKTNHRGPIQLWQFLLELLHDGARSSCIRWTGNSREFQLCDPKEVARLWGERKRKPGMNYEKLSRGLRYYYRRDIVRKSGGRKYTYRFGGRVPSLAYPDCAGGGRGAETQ
# Outline: as §1
# ELF3 = biological target: T5, ELF3 (Homo sapiens, UniProt P78545 1-371); settings: protein: recombinant; tags: N-terminal GST; dsDNA, one strand shown
# T5 sequence: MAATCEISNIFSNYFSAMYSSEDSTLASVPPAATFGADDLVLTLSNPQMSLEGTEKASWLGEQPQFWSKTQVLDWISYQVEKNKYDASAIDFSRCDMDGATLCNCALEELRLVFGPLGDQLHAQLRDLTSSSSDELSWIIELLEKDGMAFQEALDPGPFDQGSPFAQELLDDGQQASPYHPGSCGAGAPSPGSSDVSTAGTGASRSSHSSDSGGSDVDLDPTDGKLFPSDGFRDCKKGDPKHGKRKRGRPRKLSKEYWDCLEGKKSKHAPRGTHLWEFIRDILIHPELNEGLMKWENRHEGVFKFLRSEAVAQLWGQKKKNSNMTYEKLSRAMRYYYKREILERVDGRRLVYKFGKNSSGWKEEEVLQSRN
# Outline: as §1
# CRX = CRX (Homo sapiens, UniProt O43186 1-299); settings: protein: recombinant; tags: N-terminal GST; dsDNA, one strand shown
# CRX, sequence (O43186 whole entry): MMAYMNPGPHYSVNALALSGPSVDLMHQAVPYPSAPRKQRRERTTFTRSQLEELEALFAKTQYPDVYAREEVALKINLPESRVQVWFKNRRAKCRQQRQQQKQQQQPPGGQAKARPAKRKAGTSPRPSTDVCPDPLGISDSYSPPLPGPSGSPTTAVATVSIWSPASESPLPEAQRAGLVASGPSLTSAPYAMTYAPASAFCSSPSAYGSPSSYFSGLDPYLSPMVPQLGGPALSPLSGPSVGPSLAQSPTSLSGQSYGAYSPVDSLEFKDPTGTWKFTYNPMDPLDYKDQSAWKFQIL
# Outline: as §1
# ETV1 = ETV1 (Homo sapiens, UniProt P50549 1-477); settings: protein: recombinant; tags: N-terminal GST; dsDNA, one strand shown
# ETV1, sequence (P50549 whole entry): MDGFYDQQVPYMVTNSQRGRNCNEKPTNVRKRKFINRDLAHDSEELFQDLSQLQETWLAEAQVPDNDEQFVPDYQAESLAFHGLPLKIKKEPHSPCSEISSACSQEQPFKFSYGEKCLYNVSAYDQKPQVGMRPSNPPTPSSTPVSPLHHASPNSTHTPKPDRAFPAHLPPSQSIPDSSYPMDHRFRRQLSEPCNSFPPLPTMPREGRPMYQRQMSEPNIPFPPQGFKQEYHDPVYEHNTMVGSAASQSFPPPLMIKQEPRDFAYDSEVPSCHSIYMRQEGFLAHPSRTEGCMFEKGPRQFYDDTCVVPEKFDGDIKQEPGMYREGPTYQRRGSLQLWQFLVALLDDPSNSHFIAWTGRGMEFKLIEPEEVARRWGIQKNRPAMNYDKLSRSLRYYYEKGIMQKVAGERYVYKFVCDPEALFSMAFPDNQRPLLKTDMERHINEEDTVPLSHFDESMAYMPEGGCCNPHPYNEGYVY
# Outline: as §1
# ERF = biological target: T6, ERF (Homo sapiens, UniProt P50548 1-548); settings: protein: recombinant; tags: N-terminal GST; dsDNA, one strand shown
# T6 sequence: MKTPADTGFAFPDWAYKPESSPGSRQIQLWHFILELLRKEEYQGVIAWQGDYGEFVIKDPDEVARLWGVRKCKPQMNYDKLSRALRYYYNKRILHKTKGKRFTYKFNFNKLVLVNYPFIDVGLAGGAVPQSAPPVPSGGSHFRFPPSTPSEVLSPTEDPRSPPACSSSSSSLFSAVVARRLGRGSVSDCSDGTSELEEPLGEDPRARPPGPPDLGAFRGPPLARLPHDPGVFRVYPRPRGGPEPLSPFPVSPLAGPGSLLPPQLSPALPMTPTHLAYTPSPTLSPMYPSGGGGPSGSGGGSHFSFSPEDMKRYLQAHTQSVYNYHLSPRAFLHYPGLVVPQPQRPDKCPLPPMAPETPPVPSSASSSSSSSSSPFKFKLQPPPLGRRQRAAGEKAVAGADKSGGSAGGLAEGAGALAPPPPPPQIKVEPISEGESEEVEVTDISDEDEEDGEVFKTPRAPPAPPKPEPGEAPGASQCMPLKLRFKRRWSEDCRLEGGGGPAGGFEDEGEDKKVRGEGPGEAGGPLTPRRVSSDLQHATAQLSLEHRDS
# Outline: as §1
# ETV3L = biological target: T7, ETV3L (Homo sapiens, UniProt Q6ZN32 1-361); settings: protein: recombinant; tags: N-terminal GST; dsDNA, one strand shown
# T7 sequence: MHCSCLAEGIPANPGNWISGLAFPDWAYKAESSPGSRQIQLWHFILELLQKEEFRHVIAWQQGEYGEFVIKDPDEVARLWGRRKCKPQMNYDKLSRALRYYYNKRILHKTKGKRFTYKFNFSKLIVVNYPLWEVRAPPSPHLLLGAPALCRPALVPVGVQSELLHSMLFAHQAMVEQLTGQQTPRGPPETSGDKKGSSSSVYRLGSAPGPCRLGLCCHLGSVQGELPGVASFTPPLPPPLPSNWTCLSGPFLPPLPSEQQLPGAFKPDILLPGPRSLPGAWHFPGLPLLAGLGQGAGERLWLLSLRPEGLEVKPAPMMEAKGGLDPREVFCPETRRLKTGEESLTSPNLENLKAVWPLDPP
# Outline: as §1
# ETS2 = biological target: T8, ETS2 (Homo sapiens, UniProt P15036 1-469); settings: protein: recombinant; tags: N-terminal GST; dsDNA, one strand shown
# T8 sequence: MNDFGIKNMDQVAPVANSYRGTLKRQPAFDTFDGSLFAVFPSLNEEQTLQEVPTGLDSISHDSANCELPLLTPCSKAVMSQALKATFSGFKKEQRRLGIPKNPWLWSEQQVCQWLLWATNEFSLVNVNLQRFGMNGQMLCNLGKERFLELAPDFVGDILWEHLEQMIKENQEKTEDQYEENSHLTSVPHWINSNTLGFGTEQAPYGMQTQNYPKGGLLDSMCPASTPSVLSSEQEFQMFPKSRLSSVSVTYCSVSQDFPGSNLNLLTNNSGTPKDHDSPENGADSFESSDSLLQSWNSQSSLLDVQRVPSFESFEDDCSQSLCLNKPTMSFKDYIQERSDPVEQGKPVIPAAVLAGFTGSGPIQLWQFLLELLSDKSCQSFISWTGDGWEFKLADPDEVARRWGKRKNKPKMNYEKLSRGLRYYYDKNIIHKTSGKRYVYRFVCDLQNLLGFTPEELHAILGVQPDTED
# Outline: as §1
# SPDEF = biological target: T9, SPDEF (Homo sapiens, UniProt O95238 1-335); settings: protein: recombinant; tags: N-terminal GST; dsDNA, one strand shown
# T9 sequence: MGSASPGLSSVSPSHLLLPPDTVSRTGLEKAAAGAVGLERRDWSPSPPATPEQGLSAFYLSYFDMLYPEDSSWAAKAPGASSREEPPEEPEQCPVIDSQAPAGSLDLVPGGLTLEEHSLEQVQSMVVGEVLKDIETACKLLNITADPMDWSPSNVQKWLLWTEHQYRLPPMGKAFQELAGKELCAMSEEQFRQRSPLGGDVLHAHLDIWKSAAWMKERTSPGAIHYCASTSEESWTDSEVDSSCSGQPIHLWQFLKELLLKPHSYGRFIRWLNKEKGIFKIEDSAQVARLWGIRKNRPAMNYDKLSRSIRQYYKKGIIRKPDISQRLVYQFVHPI
# Outline: as §1
# ETV7 = biological target: T10, ETV7 (Homo sapiens, UniProt Q9Y603 1-341); settings: protein: recombinant; tags: N-terminal GST; dsDNA, one strand shown
# T10 sequence: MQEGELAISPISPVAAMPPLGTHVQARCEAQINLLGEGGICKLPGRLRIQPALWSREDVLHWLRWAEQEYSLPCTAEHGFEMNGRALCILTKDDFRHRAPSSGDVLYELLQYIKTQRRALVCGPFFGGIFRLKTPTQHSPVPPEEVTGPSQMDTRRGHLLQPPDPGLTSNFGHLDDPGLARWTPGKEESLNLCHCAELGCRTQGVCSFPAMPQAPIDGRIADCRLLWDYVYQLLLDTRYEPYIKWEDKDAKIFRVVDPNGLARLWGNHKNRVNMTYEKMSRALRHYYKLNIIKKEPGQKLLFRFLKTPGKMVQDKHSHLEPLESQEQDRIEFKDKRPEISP
# Outline: as §1
# ELF5 = biological target: T11, ELF5 (Homo sapiens, UniProt Q9UKW6-2 1-255); settings: protein: recombinant; tags: N-terminal GST; dsDNA, one strand shown
# T11 sequence: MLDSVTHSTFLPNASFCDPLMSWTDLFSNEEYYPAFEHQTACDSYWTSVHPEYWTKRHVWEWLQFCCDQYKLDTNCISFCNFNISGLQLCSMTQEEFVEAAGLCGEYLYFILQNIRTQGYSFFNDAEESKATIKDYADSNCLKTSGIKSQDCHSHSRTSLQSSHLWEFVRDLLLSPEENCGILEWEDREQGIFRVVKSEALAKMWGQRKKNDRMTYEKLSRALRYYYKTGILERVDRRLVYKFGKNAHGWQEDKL
# Outline: as §1
# ETV3 = biological target: T12, ETV3 (Homo sapiens, UniProt P41162-2 1-143); settings: protein: recombinant; tags: N-terminal GST; dsDNA, one strand shown
# T12 sequence: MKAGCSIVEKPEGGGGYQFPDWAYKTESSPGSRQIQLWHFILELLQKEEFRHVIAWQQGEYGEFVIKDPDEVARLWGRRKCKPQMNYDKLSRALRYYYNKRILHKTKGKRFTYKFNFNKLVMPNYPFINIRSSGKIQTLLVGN
# Outline: as §1
# ETV6 = ETV6 (Homo sapiens, UniProt P41212 1-452); settings: protein: recombinant; tags: N-terminal GST; dsDNA, one strand shown
# ETV6, sequence (P41212 whole entry): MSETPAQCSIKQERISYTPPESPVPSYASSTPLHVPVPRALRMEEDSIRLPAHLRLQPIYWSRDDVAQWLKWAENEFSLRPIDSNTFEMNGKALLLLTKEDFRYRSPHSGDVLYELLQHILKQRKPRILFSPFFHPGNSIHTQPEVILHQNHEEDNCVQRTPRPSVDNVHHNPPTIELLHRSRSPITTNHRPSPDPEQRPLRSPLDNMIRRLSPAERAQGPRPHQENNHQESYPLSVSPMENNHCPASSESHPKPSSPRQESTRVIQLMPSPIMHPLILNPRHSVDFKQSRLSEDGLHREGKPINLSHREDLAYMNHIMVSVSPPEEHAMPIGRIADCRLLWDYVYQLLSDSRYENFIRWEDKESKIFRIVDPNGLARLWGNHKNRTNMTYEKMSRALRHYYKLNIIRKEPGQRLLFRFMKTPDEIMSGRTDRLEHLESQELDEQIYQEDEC
# Outline: as §1
sequence,measurement,setting,value
ACTGCT,binding signal,FEV,"1.48 fold enrichment (6-mer frequency, TF over GST control)"
same,binding signal,ETV5,"1.41 fold enrichment (6-mer frequency, TF over GST control)"
same,binding signal,HSF1,"1.19 fold enrichment (6-mer frequency, TF over GST control)"
same,binding signal,SPIC,"1.56 fold enrichment (6-mer frequency, TF over GST control)"
same,binding signal,ELF4,"1.3 fold enrichment (6-mer frequency, TF over GST control)"
same,binding signal,ELK4,"1.54 fold enrichment (6-mer frequency, TF over GST control)"
same,binding signal,ETV2,"1.26 fold enrichment (6-mer frequency, TF over GST control)"
same,binding signal,ELF3,"1.32 fold enrichment (6-mer frequency, TF over GST control)"
same,binding signal,CRX,"1.21 fold enrichment (6-mer frequency, TF over GST control)"
same,binding signal,ETV1,"1.33 fold enrichment (6-mer frequency, TF over GST control)"
same,binding signal,ERF,"1.27 fold enrichment (6-mer frequency, TF over GST control)"
same,binding signal,ETV3L,"1.41 fold enrichment (6-mer frequency, TF over GST control)"
same,binding signal,ETS2,"1.38 fold enrichment (6-mer frequency, TF over GST control)"
same,binding signal,SPDEF,"1.26 fold enrichment (6-mer frequency, TF over GST control)"
same,binding signal,ETV7,"1.4 fold enrichment (6-mer frequency, TF over GST control)"
same,binding signal,ELF5,"1.33 fold enrichment (6-mer frequency, TF over GST control)"
same,binding signal,ETV3,"1.42 fold enrichment (6-mer frequency, TF over GST control)"
same,binding signal,ETV6,"1.33 fold enrichment (6-mer frequency, TF over GST control)"
